From the supplement of paper PMC6607015
Where a name gives a salt, the structure may show the parent alone.

Columns and labels:
Details in all cases: compound concentration in added solution (µM; 5 µl added to 20 µl cells): 10; 18 h
A431 [1] = assay: LBPA endosome anti-LBPA integrated intensity (sum per cell), Z-score; higher = more LBPA staining
Outline: (§1)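 The data are Z-scores, normalised in AcuityXpress, of integrated LBPA or filipin intensity in each cell, either whole-cell or restricted to LBPA endosomes. HeLa MZ or A431 cells, 3,500 per well in 20 µl, were seeded onto 5 µl of 10 µM compound solution in duplicate 384-well plates and incubated 18 h. Fixed cells were stained and imaged, with intensities extracted by MetaXpress segmentation.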

HeLa MZ [2] = assay: as above
Outline: as §1

A431 [3] = assay: whole-cell filipin (free cholesterol) integrated intensity, Z-score; higher = more cholesterol staining
Outline: as §1

HeLa MZ [4] = assay: as above
Outline: as §1

A431 [5] = assay: filipin (cholesterol) integrated intensity within LBPA endosomes, Z-score; higher = more cholesterol in LBPA endosomes
Outline: as §1

HeLa MZ [6] = assay: as above
Outline: as §1

SMILES	LBPA endosome anti-LBPA integrated intensity (z-score) (A431 [1])	LBPA endosome anti-LBPA integrated intensity (z-score) (HeLa MZ [2])	whole-cell filipin (z-score) (A431 [3])	whole-cell filipin (z-score) (HeLa MZ [4])	filipin (z-score) (A431 [5])	filipin (z-score) (HeLa MZ [6])
CS(=O)(=O)c1ccc([C@@H](O)[C@@H](CO)NC(=O)C(Cl)Cl)cc1 [Thiamphenicol]	-0.461	-0.533	-0.551	-0.526	-0.439	-0.625
CCCN(CCC)C(=O)C(CCC(=O)O)NC(=O)c1ccccc1 (stereo not given) [Proglumide]	-0.629	-1.36	-1.22	-0.766	-0.53	-0.607
CN(C)C(=N)NC(=N)N [Metformin hydrochloride]	-0.525	-0.838	-0.902	-0.3	-0.437	-0.498
COCCCC/C(=N\OCCN)c1ccc(C(F)(F)F)cc1 [Fluvoxamine maleate]	0.482	2.11	1.69	0.282	0.839	0.935
C[C@@H]1C[C@H]2[C@@H]3CCC4=CC(=O)C=C[C@]4(C)[C@@]3(Cl)[C@@H](O)C[C@]2(C)[C@@]1(OC(=O)c1ccco1)C(=O)CCl [Mometasone furoate]	-0.183	0.598	-0.317	1.11	-0.214	0.7
CC[N+](CC)(CC)CCOc1cccc(OCC[N+](CC)(CC)CC)c1OCC[N+](CC)(CC)CC [Gallamine triethiodide]	-0.558	-0.807	-0.891	-0.384	-0.526	-0.576
Clc1ccc(COC(Cn2ccnc2)c2ccc(Cl)cc2Cl)c(Cl)c1 (stereo not given) [Miconazole]	0.0492	1.55	0.107	0.176	-0.0467	0.514
CN(C)CCCC1(c2ccc(F)cc2)OCc2cc(C#N)ccc21 (stereo not given) [Citalopram Hydrobromide]	-0.329	1.58	0.204	0.212	-0.352	0.534
Cc1[nH]c(=O)c(C#N)cc1-c1ccncc1 [Milrinone]	-0.393	0.29	-0.171	-0.0695	-0.351	-0.372
c1ccc2[nH]c(-c3cscn3)nc2c1 [Tiabendazole]	-0.626	-1.01	-0.678	-0.558	-0.54	-0.645
CCC(Cc1c(I)cc(I)c(N)c1I)C(=O)O (stereo not given) [Iopanoic acid]	-0.521	-0.571	-0.348	-0.587	-0.484	-0.466
C=CCOc1ccccc1OCC(O)CNC(C)C (stereo not given) [Oxprenolol hydrochloride]	-0.0805	0.635	0.289	0.262	-0.232	-0.267
CC(C)NC[C@H](O)COc1cccc2ccccc12 [(S)-propranolol hydrochloride]	-0.105	1.72	0.666	-0.426	-0.189	0.093
CC(C)OC(=O)C(C)(C)Oc1ccc(C(=O)c2ccc(Cl)cc2)cc1 [Fenofibrate]	-0.471	-0.341	-0.324	-0.246	-0.435	-0.631
CCc1c(C)[nH]c2c1C(=O)C(CN1CCOCC1)CC2 (stereo not given) [Molindone hydrochloride]	-0.564	-0.568	-0.123	-0.707	-0.506	-0.344
O=C(C1CCCCC1)N1CC(=O)N2CCc3ccccc3C2C1 (stereo not given) [Praziquantel]	-0.253	-0.0737	-0.0988	0.0128	-0.417	-0.225
Oc1ncnc2[nH]ncc12 [Allopurinol]	-0.351	0.486	-0.157	-0.285	-0.415	-0.506
COc1ccc(C(Cl)=C(c2ccc(OC)cc2)c2ccc(OC)cc2)cc1 [Chlorotrianisene]	-0.163	-0.13	0.392	-0.127	-0.183	-0.174
CC(C)(S)[C@@H](N)C(=O)O [Penicillamine]	-0.535	-0.589	-0.551	-0.607	-0.469	-0.553
CCOC(=O)c1ccc(N)cc1 [Benzocaine]	-0.607	-1.32	-0.4	-0.36	-0.613	-0.643
C#C[C@]1(O)CC[C@H]2[C@@H]3CCC4=C(CCC(=O)C4)[C@H]3CC[C@@]21C [Norethynodrel]	-0.487	-0.658	-0.784	-0.871	-0.48	-0.512
C=CC[N@@+]12CC[C@@]34c5ccccc5N5/C=C6/[C@H]7C[C@H]8[C@@]9(CC[N@@+]8(CC=C)C/C7=C/CO)c7ccccc7N(/C=C(/[C@@H](C[C@@H]31)/C(=C\CO)C2)[C@H]54)[C@@H]69 [Alcuronium chloride]	-0.441	-0.288	0.269	2.33	-0.417	-0.254
O=c1[nH]c(=O)n([C@H]2C[C@H](O)[C@@H](CO)O2)cc1C(F)(F)F [Trifluridine]	-0.394	0.648	3.04	3.8	-0.544	-0.762
NC(=O)C(c1ccccc1)(c1ccccc1)[C@@H]1CCN(CCc2ccc3c(c2)CCO3)C1 [Darifenacin hydrobromide]	3.46	1.76	3.28	1.47	2.87	3.06
O=C(NC(Cc1cc(=O)[nH]c2ccccc12)C(=O)O)c1ccc(Cl)cc1 (stereo not given) [Rebamipide]	-0.421	-0.707	-0.0406	0.196	-0.423	-0.367

SMILES	LBPA endosome anti-LBPA integrated intensity (z-score) (A431 [1])	LBPA endosome anti-LBPA integrated intensity (z-score) (HeLa MZ [2])	whole-cell filipin (z-score) (A431 [3])	whole-cell filipin (z-score) (HeLa MZ [4])	filipin (z-score) (A431 [5])	filipin (z-score) (HeLa MZ [6])
CC1CCc2c(N3CCC(O)CC3)c(F)cc3c(=O)c(C(=O)O)cn1c23 (stereo not given) [Nadifloxacin]	-0.419	-1.21	-0.24	-0.254	-0.402	-0.471
Cc1cnc(C(=O)NCCc2ccc(S(=O)(=O)NC(=O)NC3CCCCC3)cc2)cn1 [Glipizide]	-0.539	0.251	-1.07	-1.32	-0.587	-0.757
CCSc1ccc2c(c1)N(CCCN1CCN(C)CC1)c1ccccc1S2 [Thiethylperazine dimalate]	3.37	1.8	-0.311	-0.392	1.25	1.79
C[C@]1(Cn2ccnn2)[C@H](C(=O)O)N2C(=O)C[C@H]2S1(=O)=O [Tazobactam]	-0.572	-0.303	-0.35	0.00122	-0.502	-0.538
CN(C)CCOC(=O)COc1ccc(Cl)cc1 [Meclofenoxate hydrochloride]	-0.454	-0.858	-0.411	-0.563	-0.417	-0.533
NCc1ccc(S(N)(=O)=O)cc1 [Mafenide hydrochloride]	-0.472	-0.546	-0.682	-0.536	-0.471	-0.44
NC(N)=Nc1nc(CSCC/C(N)=N/S(N)(=O)=O)cs1 [Famotidine]	-0.5	-0.604	-0.838	-0.898	-0.447	-0.623
CCOc1ccc(Cc2nccc3cc(OCC)c(OCC)cc23)cc1OCC [Ethaverine hydrochloride]	0.203	2.53	0.476	0.57	-0.238	0.366
CN1C(=O)OC(C)(C)C1=O [Trimethadione]	-0.446	-0.0741	-0.388	-0.0387	-0.476	-0.496
CN1CCN(CCCN2c3ccccc3Sc3ccc(Cl)cc32)CC1 [Prochlorperazine dimaleate]	2.82	1.36	0.00438	-0.198	1.66	1.98
CC1(C)O[C@@H]2C[C@H]3[C@@H]4C[C@H](F)C5=CC(=O)C=C[C@]5(C)[C@H]4[C@@H](O)C[C@]3(C)[C@]2(C(=O)CO)O1 [Flunisolide]	-0.32	-1.26	-0.035	-0.18	-0.256	-0.365
OCC(O)CN1CCN(c2ccccc2)CC1 (racemic) [Dropropizine (R,S)]	-0.485	-0.821	-0.651	-0.914	-0.515	-0.59
C#C[C@]1(O)CC[C@H]2[C@@H]3CCC4=CCCC[C@@H]4[C@H]3CC[C@@]21C [Lynestrenol]	-0.602	-1.13	-1.14	-0.677	-0.563	-0.697
CC(C)NC[C@H](O)COc1ccc(CC(N)=O)cc1 [(S)-(-)-Atenolol]	-0.484	0.0669	-0.593	-0.509	-0.513	-0.661
Cc1oncc1C(=O)Nc1ccc(C(F)(F)F)cc1 [Leflunomide]	-0.572	-0.48	-0.143	-0.573	-0.693	-0.555
O=C1CCC(N2C(=O)c3ccccc3C2=O)C(=O)N1 (stereo not given) [Thalidomide]	-0.476	-0.403	-0.887	-1.09	-0.544	-0.68
C[C@H](N)[C@H](O)c1cccc(O)c1 [Metaraminol bitartrate]	-0.242	-0.0318	-0.347	-0.355	-0.416	-0.505
CCC(=O)OCC(=O)[C@@]1(OC(=O)CC)[C@H](C)C[C@H]2[C@H]3[C@H]([C@@H](O)C[C@@]21C)[C@@]1(C)C=CC(=O)C=C1C[C@H]3Cl [Alclometasone dipropionate]	-0.24	0.1	-0.316	-0.125	-0.325	-0.277
CCOC(=O)C1=C(C)NC(C)=C(C(=O)OCC)C1c1ccccc1/C=C/C(=O)OC(C)(C)C [Lacidipine]	0.359	1.4	0.71	1.28	0.446	0.927
O=C(CCCN1CCN(c2ccccn2)CC1)c1ccc(F)cc1 [Azaperone]	-0.0879	0.592	0.0723	0.216	-0.168	0.329
COc1ccc(OC)c(C(O)CNC(=O)CN)c1 (stereo not given) [Midodrine hydrochloride]	-0.477	-0.609	-0.887	-1.05	-0.605	-0.723
CCOC(=O)[C@H](CCc1ccccc1)N[C@@H](C)C(=O)N1CCC[C@H]1C(=O)O [Enalapril maleate]	-0.644	-2	-1.09	-0.795	-0.578	-0.713
CC(C)c1c(C(=O)Nc2ccccc2)c(-c2ccccc2)c(-c2ccc(F)cc2)n1CC[C@@H](O)C[C@@H](O)CC(=O)O [Atorvastatin]	-0.737	-0.992	-0.0189	-0.402	-0.543	-0.45
Cc1cc(NC(=O)C2=C(O)c3ccccc3S(=O)(=O)N2C)no1 [Isoxicam]	-0.656	-1.14	-0.786	-0.746	-0.604	-0.633
CC1(C)S[C@@H]2[C@H](NC(=O)Cc3ccccc3)C(=O)N2[C@H]1C(=O)O [Benzathine benzylpenicillin]	-0.419	0.43	0.0117	0.113	-0.376	-0.279
